Reference: the supplement of paper PMC4466140

Biological target: AgAbp1
Experiment: SPOT peptide array binding signal intensity (averaged, normalized) (arbitrary units (background-subtracted, floor 0; scale differs between SH3 domains)); higher = stronger binding of the SH3 domain to the peptide
In short: (§1)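 E. coli BL21(DE3) was used to express GST-fused SH3 domains from four yeast species, which were then purified on glutathione Sepharose. These were incubated at 10 μg/ml in TBS-based blocking buffer overnight at 4°C on cellulose membranes carrying synthetic 15-mer peptides, in which cysteines were replaced by serines. Binding signal is the replicate average of normalized, background-subtracted spot intensity, in arbitrary units that differ between domains.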

| Binder | SPOT peptide array binding signal intensity |
| --- | --- |
| APPLPPTAPPPPSLP | ≤ 0 |

Biological target: AgBbc1
Experiment: as above
In short: as §1

| Binder | SPOT peptide array binding signal intensity |
| --- | --- |
| APPLPPTAPPPPSLP | ≤ 0 |

Biological target: AgBem1-D1
Experiment: as above
In short: as §1

| Binder | SPOT peptide array binding signal intensity |
| --- | --- |
| APPLPPTAPPPPSLP | ≤ 0 |

Biological target: AgBzz1-D1
Experiment: as above
In short: as §1

| Binder | SPOT peptide array binding signal intensity |
| --- | --- |
| APPLPPTAPPPPSLP | ≤ 0 |

Biological target: AgBzz1-D2
Experiment: as above
In short: as §1

| Binder | SPOT peptide array binding signal intensity |
| --- | --- |
| APPLPPTAPPPPSLP | 3 |

Biological target: AgCyk3
Experiment: as above
In short: as §1

| Binder | SPOT peptide array binding signal intensity |
| --- | --- |
| APPLPPTAPPPPSLP | ≤ 0 |

Biological target: AgFus1
Experiment: as above
In short: as §1

| Binder | SPOT peptide array binding signal intensity |
| --- | --- |
| APPLPPTAPPPPSLP | ≤ 0 |

Biological target: AgHof1
Experiment: as above
In short: as §1

| Binder | SPOT peptide array binding signal intensity |
| --- | --- |
| APPLPPTAPPPPSLP | 116 |

Biological target: AgHse1
Experiment: as above
In short: as §1

| Binder | SPOT peptide array binding signal intensity |
| --- | --- |
| APPLPPTAPPPPSLP | 13 |

Biological target: AgLsb1
Experiment: as above
In short: as §1

| Binder | SPOT peptide array binding signal intensity |
| --- | --- |
| APPLPPTAPPPPSLP | ≤ 0 |

Biological target: AgLsb4
Experiment: as above
In short: as §1

| Binder | SPOT peptide array binding signal intensity |
| --- | --- |
| APPLPPTAPPPPSLP | 3 |

Biological target: AgMyo5
Experiment: as above
In short: as §1

| Binder | SPOT peptide array binding signal intensity |
| --- | --- |
| APPLPPTAPPPPSLP | 2800 |

Biological target: AgNbp2
Experiment: as above
In short: as §1

| Binder | SPOT peptide array binding signal intensity |
| --- | --- |
| APPLPPTAPPPPSLP | ≤ 0 |

Biological target: AgRvs167
Experiment: as above
In short: as §1

| Binder | SPOT peptide array binding signal intensity |
| --- | --- |
| APPLPPTAPPPPSLP | ≤ 0 |

Biological target: AgSho1
Experiment: as above
In short: as §1

| Binder | SPOT peptide array binding signal intensity |
| --- | --- |
| APPLPPTAPPPPSLP | ≤ 0 |

Biological target: AgSla1-D1-D2
Experiment: as above
In short: as §1

| Binder | SPOT peptide array binding signal intensity |
| --- | --- |
| APPLPPTAPPPPSLP | 2 |

Biological target: AgSla1-D3
Experiment: as above
In short: as §1

| Binder | SPOT peptide array binding signal intensity |
| --- | --- |
| APPLPPTAPPPPSLP | 0.5 |

Biological target: CaAbp1-D1
Experiment: as above
In short: as §1

| Binder | SPOT peptide array binding signal intensity |
| --- | --- |
| APPLPPTAPPPPSLP | ≤ 0 |

Biological target: CaAbp1-D2
Experiment: as above
In short: as §1

| Binder | SPOT peptide array binding signal intensity |
| --- | --- |
| APPLPPTAPPPPSLP | ≤ 0 |

Biological target: CaBbc1
Experiment: as above
In short: as §1

| Binder | SPOT peptide array binding signal intensity |
| --- | --- |
| APPLPPTAPPPPSLP | ≤ 0 |

Biological target: CaBem1-D1
Experiment: as above
In short: as §1

| Binder | SPOT peptide array binding signal intensity |
| --- | --- |
| APPLPPTAPPPPSLP | 1 |

Biological target: CaBzz1-D1
Experiment: as above
In short: as §1

| Binder | SPOT peptide array binding signal intensity |
| --- | --- |
| APPLPPTAPPPPSLP | ≤ 0 |

Biological target: CaBzz1-D2
Experiment: as above
In short: as §1

| Binder | SPOT peptide array binding signal intensity |
| --- | --- |
| APPLPPTAPPPPSLP | ≤ 0 |

Biological target: CaCyk3
Experiment: as above
In short: as §1

| Binder | SPOT peptide array binding signal intensity |
| --- | --- |
| APPLPPTAPPPPSLP | ≤ 0 |

Biological target: CaFus1
Experiment: as above
In short: as §1

| Binder | SPOT peptide array binding signal intensity |
| --- | --- |
| APPLPPTAPPPPSLP | ≤ 0 |

Biological target: CaHof1
Experiment: as above
In short: as §1

| Binder | SPOT peptide array binding signal intensity |
| --- | --- |
| APPLPPTAPPPPSLP | ≤ 0 |

Biological target: CaHse1
Experiment: as above
In short: as §1

| Binder | SPOT peptide array binding signal intensity |
| --- | --- |
| APPLPPTAPPPPSLP | ≤ 0 |

Biological target: CaLsb1
Experiment: as above
In short: as §1

| Binder | SPOT peptide array binding signal intensity |
| --- | --- |
| APPLPPTAPPPPSLP | ≤ 0 |

Biological target: CaLsb4
Experiment: as above
In short: as §1

| Binder | SPOT peptide array binding signal intensity |
| --- | --- |
| APPLPPTAPPPPSLP | ≤ 0 |

Biological target: CaMyo5
Experiment: as above
In short: as §1

| Binder | SPOT peptide array binding signal intensity |
| --- | --- |
| APPLPPTAPPPPSLP | 2460 |

Biological target: CaNbp2
Experiment: as above
In short: as §1

| Binder | SPOT peptide array binding signal intensity |
| --- | --- |
| APPLPPTAPPPPSLP | 7.5 |

Biological target: CaRvs167
Experiment: as above
In short: as §1

| Binder | SPOT peptide array binding signal intensity |
| --- | --- |
| APPLPPTAPPPPSLP | 0.167 |

Biological target: CaRvs167-3
Experiment: as above
In short: as §1

| Binder | SPOT peptide array binding signal intensity |
| --- | --- |
| APPLPPTAPPPPSLP | 2.5 |

Biological target: CaSho1
Experiment: as above
In short: as §1

| Binder | SPOT peptide array binding signal intensity |
| --- | --- |
| APPLPPTAPPPPSLP | 8 |

Biological target: CaSla1-D1-D2
Experiment: as above
In short: as §1

| Binder | SPOT peptide array binding signal intensity |
| --- | --- |
| APPLPPTAPPPPSLP | ≤ 0 |

Biological target: CaSla1-D3
Experiment: as above
In short: as §1

| Binder | SPOT peptide array binding signal intensity |
| --- | --- |
| APPLPPTAPPPPSLP | ≤ 0 |

Biological target: ScAbp1
Experiment: as above
In short: as §1

| Binder | SPOT peptide array binding signal intensity |
| --- | --- |
| APPLPPTAPPPPSLP | 0.5 |

Biological target: ScBbc1
Experiment: as above
In short: as §1

| Binder | SPOT peptide array binding signal intensity |
| --- | --- |
| APPLPPTAPPPPSLP | ≤ 0 |

Biological target: ScBem1-D1
Experiment: as above
In short: as §1

| Binder | SPOT peptide array binding signal intensity |
| --- | --- |
| APPLPPTAPPPPSLP | 0.5 |

Biological target: ScBzz1-D1
Experiment: as above
In short: as §1

| Binder | SPOT peptide array binding signal intensity |
| --- | --- |
| APPLPPTAPPPPSLP | ≤ 0 |

Biological target: ScBzz1-D2
Experiment: as above
In short: as §1

| Binder | SPOT peptide array binding signal intensity |
| --- | --- |
| APPLPPTAPPPPSLP | ≤ 0 |

Biological target: ScCyk3
Experiment: as above
In short: as §1

| Binder | SPOT peptide array binding signal intensity |
| --- | --- |
| APPLPPTAPPPPSLP | 2 |

Biological target: ScFus1
Experiment: as above
In short: as §1

| Binder | SPOT peptide array binding signal intensity |
| --- | --- |
| APPLPPTAPPPPSLP | ≤ 0 |

Biological target: ScHof1
Experiment: as above
In short: as §1

| Binder | SPOT peptide array binding signal intensity |
| --- | --- |
| APPLPPTAPPPPSLP | 212 |

Biological target: ScHse1
Experiment: as above
In short: as §1

| Binder | SPOT peptide array binding signal intensity |
| --- | --- |
| APPLPPTAPPPPSLP | ≤ 0 |

Biological target: ScLsb1
Experiment: as above
In short: as §1

| Binder | SPOT peptide array binding signal intensity |
| --- | --- |
| APPLPPTAPPPPSLP | ≤ 0 |

Biological target: ScLsb2
Experiment: as above
In short: as §1

| Binder | SPOT peptide array binding signal intensity |
| --- | --- |
| APPLPPTAPPPPSLP | ≤ 0 |

Biological target: ScLsb3
Experiment: as above
In short: as §1

| Binder | SPOT peptide array binding signal intensity |
| --- | --- |
| APPLPPTAPPPPSLP | ≤ 0 |

Biological target: ScLsb4
Experiment: as above
In short: as §1

| Binder | SPOT peptide array binding signal intensity |
| --- | --- |
| APPLPPTAPPPPSLP | 4 |

Biological target: ScMyo3
Experiment: as above
In short: as §1

| Binder | SPOT peptide array binding signal intensity |
| --- | --- |
| APPLPPTAPPPPSLP | 3490 |

Biological target: ScMyo5
Experiment: as above
In short: as §1

| Binder | SPOT peptide array binding signal intensity |
| --- | --- |
| APPLPPTAPPPPSLP | 3170 |

Biological target: ScNbp2
Experiment: as above
In short: as §1

| Binder | SPOT peptide array binding signal intensity |
| --- | --- |
| APPLPPTAPPPPSLP | 0.5 |

Biological target: ScPex13
Experiment: as above
In short: as §1

| Binder | SPOT peptide array binding signal intensity |
| --- | --- |
| APPLPPTAPPPPSLP | ≤ 0 |

Biological target: ScRvs167
Experiment: as above
In short: as §1

| Binder | SPOT peptide array binding signal intensity |
| --- | --- |
| APPLPPTAPPPPSLP | ≤ 0 |

Biological target: ScSho1
Experiment: as above
In short: as §1

| Binder | SPOT peptide array binding signal intensity |
| --- | --- |
| APPLPPTAPPPPSLP | ≤ 0 |

Biological target: ScSla1-D1-D2
Experiment: as above
In short: as §1

| Binder | SPOT peptide array binding signal intensity |
| --- | --- |
| APPLPPTAPPPPSLP | ≤ 0 |

Biological target: ScSla1-D3
Experiment: as above
In short: as §1

| Binder | SPOT peptide array binding signal intensity |
| --- | --- |
| APPLPPTAPPPPSLP | 0.5 |

Biological target: SpAbp1-D1
Experiment: as above
In short: as §1

| Binder | SPOT peptide array binding signal intensity |
| --- | --- |
| APPLPPTAPPPPSLP | ≤ 0 |

Biological target: SpBbc1
Experiment: as above
In short: as §1

| Binder | SPOT peptide array binding signal intensity |
| --- | --- |
| APPLPPTAPPPPSLP | 1 |

Biological target: SpBzz1-D1
Experiment: as above
In short: as §1

| Binder | SPOT peptide array binding signal intensity |
| --- | --- |
| APPLPPTAPPPPSLP | 525 |
